Shn3 3UTR inh – reduces Shn3 3'UTR luciferase signal in osteoblasts. Clone20 osteoblast Shn3 3'UTR firefly luciferase, 24 h. inhibition, % at 12.5 µM. hit rate 0.52% among 360,000. AID 588674;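 active means mean inhibition of at least 75% with every replicate also reaching 75%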;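 further: 0% = median of neutral control wells and 100% = pilot-screen positive control compound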
Peg3 prom inh – Peg3 promoter activity inhibition | HeLa PEG-Prom luciferase reporter, luminescence, overnight | inhibition, % at 20 µM | hit rate 1.7% among 360,000;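 active means inhibition of at least 50% at 20 µM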
MITF TRPM1 inh – inhibitors of MITF-driven TRPM1 promoter in melanoma cells | SK-MEL-5 TRPM1 promoter luciferase, 24 h | inhibition, % at 12.5 µM | hit rate 0.83% among 330,000 | AID 488899;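 active means mean inhibition across replicates of 60% or more, whatever share of single replicates reaches that level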
TROY signal inh – blocks TROY-dependent signaling in reporter cells | Q293 LMP1-TROYcd NF-kB luciferase reporter, 4 h | inhibition, % at 10 µM | hit rate 0.98% among 360,000 | AID 1347056;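 active means compounds whose plate-normalised and pattern-corrected inhibition of the luciferase reporter signal at the single screening dose is 50% or more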
TWEAK Fn14 block – inhibitors of TWEAK-Fn14 interaction signaling | TWEAK-stimulated Fn14 reporter cells, luciferase luminescence, 8 h | inhibition, % at 10 µM | hit rate 2% among 360,000 | AID 1159606; in the data active means inhibition above about 50%
EBV LMP1 NFkB – Epstein-Barr LMP1 NF-kappaB reporter inhibition | hit rate 0.69% among 350,000 | inhibition, % at 12.5 µM | LMP1-induced NF-kappaB luciferase reporter cells, luminescence; in the data active means inhibition above about 41%;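 further: 0% = neutral control wells and 100% = reference inhibitor control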
* hit, by the source's call. Shown are actives, neighbours in structure and some others; about 4.1% of the full set was active somewhere.

`COc1ccc(CNC(=O)Cn2cnc3c(NCc4ccccc4)ncnc32)cc1` gave Shn3 3UTR inh 9, Peg3 prom inh 25, MITF TRPM1 inh 33, TROY signal inh -11, TWEAK Fn14 block 33 and EBV LMP1 NFkB -8.
`CN(C)c1ccc(C=c2c3ccccc3n3c2c2c([n+]3C)CCCC2)cc1` gave Shn3 3UTR inh 91*, Peg3 prom inh 102*, MITF TRPM1 inh 98*, TROY signal inh 48, TWEAK Fn14 block 63* and EBV LMP1 NFkB 42*.
Screening CCCOc1ccc(C(=O)CCC(=O)NNC(=O)c2cccs2)cc1 returned Shn3 3UTR inh -23, Peg3 prom inh -2, MITF TRPM1 inh -9, TROY signal inh -31, TWEAK Fn14 block 3 and EBV LMP1 NFkB 3.
COc1ccc2[nH]c(C(=O)N3CCC(CO)(Cc4cccc(C(F)(F)F)c4)CC3)c(C)c2c1 was read as Shn3 3UTR inh 8, Peg3 prom inh 20, MITF TRPM1 inh -7, TROY signal inh 53*, TWEAK Fn14 block 22 and EBV LMP1 NFkB 2.
Screening CCOc1ccc(NC(=O)Nc2ccc3c(c2)N(C)C(=O)CS3)cc1 returned Shn3 3UTR inh 10, Peg3 prom inh 3, MITF TRPM1 inh -11, TROY signal inh 21, TWEAK Fn14 block 25 and EBV LMP1 NFkB 4.
`CCN(CC(=O)NCc1ccc(Cl)cc1)C(=O)CN1C(=O)NC(CC)(c2ccccc2)C1=O` (stereo not drawn) gave Shn3 3UTR inh 1, Peg3 prom inh 8, MITF TRPM1 inh 14, TROY signal inh -10, TWEAK Fn14 block 91* and EBV LMP1 NFkB -1.
CC(NC1=CC(=O)c2cccnc2C1=O)C(O)c1ccccc1 (stereo not drawn) was read as Shn3 3UTR inh -12, Peg3 prom inh 28, MITF TRPM1 inh 110*, TROY signal inh 7, TWEAK Fn14 block 16 and EBV LMP1 NFkB 3.
Screening CCN(CC)CCNc1ccc(C)c2sc3ccc(O)cc3c(=O)c12 returned Shn3 3UTR inh 30, Peg3 prom inh 98*, MITF TRPM1 inh 85*, TROY signal inh -91, TWEAK Fn14 block -194 and EBV LMP1 NFkB 38.
For Cc1ccc2c(C)nc(Nc3nc(CSc4nc5ccccc5[nH]4)cc(=O)[nH]3)nc2c1 the results were Shn3 3UTR inh 74, Peg3 prom inh 109*, MITF TRPM1 inh 80*, TROY signal inh 68*, TWEAK Fn14 block 96* and EBV LMP1 NFkB -2.
For C(C#CCCCCCCCCC[n+]1ccccc1)#CCCCCCCCCC[n+]1ccccc1 the results were Shn3 3UTR inh inconclusive, Peg3 prom inh 105*, MITF TRPM1 inh 101*, TROY signal inh 44, TWEAK Fn14 block 90* and EBV LMP1 NFkB 37.
Screening COc1ccc(NC(=O)COC(=O)Cc2coc3cc(OC)ccc23)c(OC)c1 returned Shn3 3UTR inh -4, Peg3 prom inh -8, MITF TRPM1 inh 7, TROY signal inh -21, TWEAK Fn14 block -8 and EBV LMP1 NFkB -2.
Screening c1ccc(CNCCCNCCCCNCCCNCc2ccccc2)cc1 returned Shn3 3UTR inh -23, Peg3 prom inh 110*, MITF TRPM1 inh -3, TROY signal inh 10, TWEAK Fn14 block -18 and EBV LMP1 NFkB 9.
For CCCCS(=O)(=O)/C=C\C=C/S(=O)(=O)CCCC the results were Shn3 3UTR inh 96*, Peg3 prom inh 102*, MITF TRPM1 inh 104*, TROY signal inh 47, TWEAK Fn14 block 79* and EBV LMP1 NFkB 92*.
Screening CN(C)c1ccc(C=C2SC(=S)N(Cc3ccco3)C2=O)cc1 returned Shn3 3UTR inh 1, Peg3 prom inh -59, TROY signal inh -29, TWEAK Fn14 block -26 and EBV LMP1 NFkB -8.
Screening O=C1c2ccccc2C(=O)N1CCC#Cc1ccc2cc(CCCO)oc(=O)c2c1 returned Shn3 3UTR inh -6, Peg3 prom inh -2, MITF TRPM1 inh -11, TROY signal inh 1, TWEAK Fn14 block -20 and EBV LMP1 NFkB 9.
CSc1ccccc1OCc1cc(C(=O)N2CCC[C@H]2C(N)=O)no1 was read as Shn3 3UTR inh 1, Peg3 prom inh -6, MITF TRPM1 inh 1, TROY signal inh 7, TWEAK Fn14 block 28 and EBV LMP1 NFkB 63*.
`Cc1ccccc1OCC(=O)OCC(=O)Nc1ncc(Cl)c(C)c1Cl` gave Shn3 3UTR inh -14, Peg3 prom inh -10, MITF TRPM1 inh -2, TROY signal inh 6, TWEAK Fn14 block -16 and EBV LMP1 NFkB 4.
CCC(=O)Nc1nnc(C)s1 was read as Shn3 3UTR inh -8, Peg3 prom inh 8, MITF TRPM1 inh 3, TWEAK Fn14 block 58* and EBV LMP1 NFkB 3.
`Cc1ccc(S(=O)(=O)Nc2cc(-c3nn(C)c(=O)c4ccccc34)ccc2N2CCOCC2)cc1` gave Shn3 3UTR inh 18, Peg3 prom inh 24, MITF TRPM1 inh 44, TROY signal inh 28, TWEAK Fn14 block 43 and EBV LMP1 NFkB -2.
COC(=O)c1ccc(NCc2cc(O)ccc2O)cc1O was read as Shn3 3UTR inh 70, Peg3 prom inh -11, MITF TRPM1 inh -6, TROY signal inh -9, TWEAK Fn14 block 83* and EBV LMP1 NFkB -61.
Screening O=C(Nc1ccccn1)c1csc2c1CCCC2 returned Shn3 3UTR inh -21, Peg3 prom inh -242, MITF TRPM1 inh -42, TROY signal inh -52, TWEAK Fn14 block -22 and EBV LMP1 NFkB -44.
Screening Cc1ccc(C(=O)NCc2ccco2)cc1S(=O)(=O)N1CCCC1 returned Shn3 3UTR inh -3, Peg3 prom inh 7, MITF TRPM1 inh -8, TROY signal inh 43, TWEAK Fn14 block 16 and EBV LMP1 NFkB 1.
For COC(=O)c1c(NC(=O)CN2CCN(c3ncccn3)CC2)sc(C(N)=O)c1C the results were Shn3 3UTR inh 20, Peg3 prom inh 14, MITF TRPM1 inh 23, TROY signal inh -7, TWEAK Fn14 block -8 and EBV LMP1 NFkB -16.
`COc1ccc(F)cc1-c1cc(NC=O)c2ncc(-c3cc(OC)c(OC)c(OC)c3)n2c1` gave Shn3 3UTR inh 17, Peg3 prom inh 46, TROY signal inh 47 and TWEAK Fn14 block 74*.
`COCc1cc(=O)[nH]c(SCCS(=O)(=O)c2ccc(Cl)cc2Cl)n1` gave Shn3 3UTR inh 58, Peg3 prom inh 46, MITF TRPM1 inh 9, TROY signal inh 13, TWEAK Fn14 block 55* and EBV LMP1 NFkB 5.
For COc1ccc(OCCCn2cc(/C=C3/C(=N)N4C=C(C)SC4=NC3=O)c3ccccc32)cc1 the results were Shn3 3UTR inh -52, Peg3 prom inh 51*, MITF TRPM1 inh 3, TROY signal inh 18, TWEAK Fn14 block 14 and EBV LMP1 NFkB 3.
For Cn1cc([N+](=O)[O-])c(C(=O)Nc2sc3c(c2C#N)CCC3)n1 the results were Shn3 3UTR inh 95*, Peg3 prom inh -41, MITF TRPM1 inh 68*, TROY signal inh -7, TWEAK Fn14 block 0 and EBV LMP1 NFkB -8.

Assay outcomes as filed in PubChem.
